The text below walks through data of the supplement of paper PMC10338343.

± gives the standard deviation.

Assay [1] concerns MILI (PIWIL2) piRISC loaded with L1MC piRNA (26 nt). Nature of the assay: pre-steady-state target cleavage rate (min^-1); guide: L1MC piRNA 5'p-UAACUAAAUACUAUGCAAGCUGUAGG; higher = faster piRNA-guided slicing of the target. The procedure, abridged:
(§1)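 The pre-steady-state cleavage rate was derived from a burst-and-steady-state fit of Cleave-'n-Seq data. For these assays, 1 nM active affinity-purified piRISC loaded with a single synthetic guide was mixed with […] a transcribed, DNA-blocked target RNA library in HEPES–potassium acetate buffer at 33 °C, with or without 500 nM GTSF1 partner protein, for 0–8 or 0–960 min. Sequencing counts of uncleaved targets were normalised to depth and to weakly complementary targets, and k3 was capped at 0.0001 min^-1 after three trials were pooled.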

The test system of assay [2] is EfPiwi piRISC loaded with L1MC piRNA (26 nt). Nature of the assay: pre-steady-state target cleavage rate (min^-1); auxiliary factor: 500 nM Ephydatia muelleri Gtsf1; guide: L1MC piRNA 5'p-UAACUAAAUACUAUGCAAGCUGUAGG; MIWI and MILI are mouse PIWI proteins and EfPiwi is from a freshwater sponge; tags in brackets are library labels; higher = faster piRNA-guided slicing of the target. The procedure, abridged: as §1
The mark [3] stands for this setting: auxiliary factor: 500 nM mouse GTSF1.
Setting [4] is: auxiliary factor: none (no GTSF1).

In the case of UCCUGCUACACCUUGCAUAGUAUUUAGUUA, the “pre-steady-state target cleavage rate” value in assay [1] (setting [3]) came to 0.214 ± 0.018; in assay [1] (setting [4]), 0.0087 ± 0.0022; in assay [2] it was 0.0124 ± 0.0048.
In the case of UCCUCCUACAGCUUGCAUAGUAUUUAUUUA, the “pre-steady-state target cleavage rate” value was found to be 0.142 ± 0.019 in assay [1] (setting [3]), 0.00314 ± 0.0027 in assay [1] (setting [4]) and 0.143 ± 0.053 in assay [2].
As for UCCUCCUACAGCUUGCAUAGUAUUUAGUA, the “pre-steady-state target cleavage rate” value in assay [1] (setting [3]) came to 0.177 ± 0.021; in assay [1] (setting [4]), 0.00474 ± 0.0025; in assay [2], 0.00701 ± 0.0026.
Taken in the same sequence, the figures for UCCUGCUACAGCUUGCAUAGUAUUUGGUUA were 0.27 ± 0.029, 0.00697 ± 0.0023 and 0.00556 ± 0.0012.
Taken in the same sequence, the figures for UCCUGCUACAGCUUCCAUUGUAUUUAGUUA were 0.157 ± 0.029, 0.00322 ± 0.0022 and 0.00266 ± 0.0018.
The matching figures for UCCUCCUACAGCAACCAUAGUAUUUAGUUA: 0.21 ± 0.022, 0.00404 ± 0.002 and 0.00322 ± 0.0025.
With UCCUGGAACAGCUUGCAGAGUAUUUAGUUA, the figures for the “pre-steady-state target cleavage rate” value in assay [1] (setting [3]), in assay [1] (setting [4]) and in assay [2] were 0.193 ± 0.019, 0.00795 ± 0.0019 and 0.012 ± 0.003, respectively.
Taken in the same sequence, the figures for UCCUGGAUGUGCUUGCAUAGUGUUUAGUUA were 0.0653 ± 0.013, 0.00396 ± 0.0032 and 0.0123 ± 0.0051.
Regarding UCCUGGAUCAGCUUGUCAUAGUAUUUAGUUA, the results for the “pre-steady-state target cleavage rate” value in assay [1] (setting [3]), in assay [1] (setting [4]) and in assay [2] were 0.21 ± 0.019, 0.00334 ± 0.0027 and 0.0196 ± 0.0046, respectively.
For UCCUCCUACAGAUUGCAUAGUAUUUAGUUA, the “pre-steady-state target cleavage rate” value in assay [1] (setting [3]) amounted to 0.236 ± 0.014; in assay [1] (setting [4]) it was 0.00814 ± 0.0018; in assay [2], 0.0555 ± 0.014.
For UCCUGGUAGUGCUUGCAUAGUAUUUAGUAA, the “pre-steady-state target cleavage rate” value in assay [1] (setting [3]) came to 0.191 ± 0.032; in assay [1] (setting [4]) it was 0.00505 ± 0.0031; in assay [2] it was 0.00326 ± 0.0024.
The matching figures for UCCUGGUACAGCUUGCAGAGUAUUUAGUUA: 0.121 ± 0.026, 0.00836 ± 0.0028 and 0.00371 ± 0.0027.
As for UCCUGGAUCAGCUUGCAUAGUAUCUUAGUUA, the “pre-steady-state target cleavage rate” value in assay [1] (setting [3]) stood at 0.234 ± 0.021; in assay [1] (setting [4]), 0.00648 ± 0.0025; in assay [2], 0.0248 ± 0.0072.
In the case of UCCUGGAUCAGCUUGCAUAGAAUUUAGUUA, the “pre-steady-state target cleavage rate” value in assay [1] (setting [3]) is 0.0368 ± 0.0086; in assay [1] (setting [4]), 0.00356 ± 0.002; in assay [2] it was 0.00327 ± 0.0015.
UCCUGGAAGACCUUGCAUAGUAUUUAGUUA: the “pre-steady-state target cleavage rate” value in assay [1] (setting [3]) was 0.212 ± 0.02; in assay [1] (setting [4]) it was 0.00774 ± 0.0029; in assay [2] it was 0.00668 ± 0.003.
Taken in the same sequence, the figures for UCCUCCUUCAGCUUGCAUAGUAUUUAGUAA were 0.228 ± 0.021, 0.00401 ± 0.0018 and 0.012 ± 0.005.
In the case of “UCCUGCUACAGCUUGCAUAGUAUUUAGUUA [g2:g25:cont:t1A]”, the “pre-steady-state target cleavage rate” value came out at 0.282 ± 0.019 in assay [1] (setting [3]), 0.0105 ± 0.003 in assay [1] (setting [4]) and 0.0357 ± 0.011 in assay [2].
